Assay outcomes from PubChem.
hgDAF12 agonist: agonists of H. glycines DAF-12 nuclear receptor | HEK293 GAL4-hgDAF12 UAS-luciferase reporter, agonist luminescence; normalized to butyrate control | activation, % at 6.8 µM | 370,000 tested, 1.8% active;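 active = activation above a cutoff set at the mean of all screened compounds plus 3 SD, cut at about 10% in these data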;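 note: 0% = DMSO wells and 100% = sodium butyrate wells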
DAX1 inh-1: blocks DAX1 repression of SF-1 activated StAR promoter; 370,000 tested, 1.1% active; inhibition, % at 6.8 µM; HEK293T StAR-luciferase reporter, SF-1/DAX-1 repression relief;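 active = inhibition above the mean over all tested compounds plus 3 SD, cut at about 3.6% in these data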;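 note: 0% = DAX-1 cells with DMSO and 100% = cells lacking DAX-1 with DMSO; higher inhibition means more luminescence from relief of DAX-1 repression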
hcDAF12 agonist: H. contortus DAF-12 activation, primary screen | HEK293 hcDAF-12 lit1-tk-luc reporter, luminescence; 0% DMSO, 100% Δ7-dafachronic acid | activation, % at 6.8 µM | 370,000 tested, 1.4% active | AID 652067;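 active = activation above the mean of all tested compounds plus 3 SD, cut at about 5.5% in these data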;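 note: 100% = response to 3 µM Δ7-dafachronic acid high control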
DAX1 inh-2: NR0B1 (DAX1) inhibition | 340,000 tested, 0.99% active | inhibition, % at 6.75 µM | P51843 | HEK293 Gal4-DAX1 luciferase reporter, luminescence;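 active = inhibition above the mean over all tested compounds plus 3 SD, cut at about 4.2% in these data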;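 note: 0% = DAX1-transfected cells with DMSO and 100% = empty-vector control cells with DMSO; inhibition shows as a rise in luminescence from relieved DAX1 repression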
Target sequence (P51843 207-470 limits assumed): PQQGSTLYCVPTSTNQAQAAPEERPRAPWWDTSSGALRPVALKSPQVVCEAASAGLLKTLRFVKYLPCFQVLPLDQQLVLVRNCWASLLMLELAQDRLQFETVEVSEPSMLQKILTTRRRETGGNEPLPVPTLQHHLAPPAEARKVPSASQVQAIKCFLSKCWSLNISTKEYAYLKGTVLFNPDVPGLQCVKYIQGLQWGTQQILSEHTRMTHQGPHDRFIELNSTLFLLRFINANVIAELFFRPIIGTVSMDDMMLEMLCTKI
ssDAF12 agonist: activators of S. stercoralis DAF-12 nuclear receptor. activation, % at 6.8 µM. HEK293 ssDAF-12/GRIP1 lit1-tk-luc reporter, luminescence; % of 3 µM dafachronic acid response. 370,000 tested, 1% active;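 active = activation above the mean over all tested compounds plus 3 SD, cut at about 0.9% in these data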;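 note: 0% = DMSO-only wells and 100% = 3 µM delta7-dafachronic acid wells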
SMARCA2 activ: activators of SMARCA2 function | MG213 cells, MMTV-luciferase reporter, dexamethasone, overnight | activation, % at 9.1 µM | 370,000 tested, 1% active | AID 652017; in the data active = activation above about 7.8%;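 note: 0% = vehicle wells and 100% = reference activator wells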
SMARCA2 act conf: confirmation of SMARCA2 (BRM) function activators; shares compounds with SMARCA2 activ; MG213 cells, MMTV-luciferase with dexamethasone, luminescence, overnight; MG213 cells expressing E1A, Rb sequestered; DMSO wells 0%, reference activator 100%; activation, % at 9.1 µM; 3,500 tested, 30% active; AID 652260;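 active = activation above its plate's cutoff, the mean activation of tested wells plus 3 SD, cut at about 7.9% in these data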
VP16 Luc act: activates GAL4-VP16 luciferase, flagging SMARCA2 activator hits | shares compounds with SMARCA2 activ | HEK293 GAL4-VP16 pG5luc reporter, luciferase luminescence; scaled: DMSO wells 0%, SAHA wells 100% | activation, % at 9.1 µM | 3,500 tested, 41% active;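 active = activation above the solvent-only control well mean plus 3 SD, averaged across control plates, cut at about 5.2% in these data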
Starred values were filed as active, the others as inactive; x = not tested or not shown. Sampled rows, rich in hits. Any-hit rate of the full collection: about 4.8%.

SMILES | hgDAF12 agonist | DAX1 inh-1 | hcDAF12 agonist | DAX1 inh-2 | ssDAF12 agonist | SMARCA2 activ | SMARCA2 act conf | VP16 Luc act
CSc1nc(C)cc(SCC(=O)Nc2ccc(Cl)cc2Cl)n1 | -3 | -1 | -3 | -1 | -1 | 8.0* | 0 | 0
CCC(C(=O)NCCCN1CCN(C)CC1)n1nc(C)c2sc3ccccc3c2c1=O (configuration not stated) | 0 | 0 | 0 | 0 | -1 | 0 | x | x
C=C1C(=O)[C@]23C[C@H]1CCC2[C@]1(C)C(=O)CC[C@@](C)(C(=O)O)C1C[C@@H]3O (some centres not stated) | -1 | 3 | -1 | x | -1 | 31* | 47* | 0
O=C(O)c1ccc2nc(-c3ccccc3)c(-c3ccccc3)nc2c1 | -4 | -1 | 1 | -2 | -1 | 10* | 4 | 2
CCS(=O)(=O)Nc1ccc2c(c1)C(=O)N(C)[C@@H]1CC[C@H](CC(=O)NCCCN3CCOCC3)O[C@H]1CO2 | -2 | 0 | 0 | x | -1 | -4 | x | x
S=C1c2ccccc2CN1c1ccccc1 | 5 | 0 | 6.0* | 1 | -1 | 10* | 4 | 3
CC(=O)N1c2ccc(S(=O)(=O)N3CCC(C(=O)NCc4ccc(Cl)cc4)CC3)cc2CC1C (configuration not stated) | -2 | 0 | -3 | 0 | -1 | -5 | x | x
CCc1ccccc1NC(=O)[C@@H]1CCC(=O)N1C1OC(=O)c2ccccc21 (some centres not stated) | 0 | 0 | -1 | 3 | -1 | 3 | x | x
COC(=O)c1cc2c(c3c4ccccc4n(S(=O)(=O)c4ccccc4)c13)C(=O)N(Cc1ccc(C(F)(F)F)cc1)C2 | 2 | 0 | 1 | x | 0 | -2 | x | x
COC(=O)C[C@H]1CC[C@H]2[C@H](COc3ccc(NS(=O)(=O)c4cccc(OC)c4)cc3C(=O)N2C)O1 | 3 | -2 | -2 | x | 0 | -2 | x | x
O=S(=O)(Cc1noc(-c2ccccc2Cl)n1)c1ccccn1 | 7 | 1 | 2 | 4.9* | 1 | 16* | 4 | 9.3*
CC(=O)c1ccc(NCCCN2CCC(C(O)(c3ccccc3)c3ccccc3)CC2)cc1 | 0 | 1 | 0 | x | -1 | 9.6* | 1 | 1
O=S(=O)(N[C@H]1CCCC[C@@H]1N1CCOCC1)c1ccc(Cl)cc1 | 1 | x | 0 | x | -1 | x | x | x
O=C(N/N=C/c1c(Cl)cccc1Cl)c1cccc(F)c1 | x | x | x | 0 | x | x | x | x
O=C(NCc1ccco1)C1CCCN(S(=O)(=O)c2ccc(Br)cc2)C1 (configuration not stated) | -4 | 0 | -1 | -1 | -1 | 5 | x | x
O=C(c1cc2cc(Br)ccc2[nH]1)N1CCc2ccccc21 | 4 | 0 | 4 | 1 | 1 | -1 | x | x
COc1cccc2cc(NC(=O)C3CCCCC3)c(=O)oc12 | 6 | 1 | 3 | 1 | -1 | 12* | 7.8* | 10*
CCSc1nc(N2CCOCC2)c2ccccc2n1 | -1 | 0 | -2 | 0 | -1 | 13* | 3 | 1
Cc1ccc(NC(=O)CSc2nc3ccccc3c(=O)n2CCCN2CCCCC2)cc1C | 7 | 1 | 2 | -1 | -1 | 13* | 6 | 3
Cc1cc(=O)oc2cc(OC(C)C(=O)NCC3CCC(C(=O)O)CC3)c(Cl)cc12 (configuration not stated) | 1 | 1 | 0 | 2 | -1 | 2 | x | x
O=C(NCCCNCCCNC(=O)c1ccccn1)c1ccccn1 | 1 | 0 | -1 | 2 | -1 | 12* | -3 | 1
CCN(CC)CCNC(=S)Nc1ccc2nc(N3CCCC3)cc(C)c2c1 | -1 | 2 | -1 | 1 | -1 | 9.6* | 15* | 0
CCC1CCCCN1C(=O)CSc1nnc(-c2cccs2)o1 (configuration not stated) | 9 | 2 | 3 | 1 | 1.0* | 8.0* | 12* | 8.4*
CCSc1nnc(NC(=O)c2ccccc2)s1 | 9 | 3 | 5 | 0 | 0 | 11* | 5 | 5.5*
COc1cccc(C=NNc2ccc([N+](=O)[O-])cn2)c1OC | 6 | 1 | 0 | 3 | 0 | 8.3* | 7 | 3
SMILES | hgDAF12 agonist | DAX1 inh-1 | hcDAF12 agonist | DAX1 inh-2 | ssDAF12 agonist | SMARCA2 activ | SMARCA2 act conf | VP16 Luc act
CC(=O)Nc1ccc(C(=O)OCCC(C)C)cc1 | 4 | 0 | 0 | 1 | -1 | 8.9* | 2 | 3
CCN(Cc1ccccc1)c1cc2c(c3c1ccn3C)C1CCC2O1 (configuration not stated) | -3 | -2 | 0 | x | 0 | -3 | x | x
O=C(NC1CCCC1)c1cc(-c2ccc(Cl)c(Cl)c2)on1 | 4 | 0 | 1 | 0 | 0 | 0 | x | x
CCN(CC)c1ccc(C=Nn2c(-c3ccc(F)cc3)n[nH]c2=S)c(O)c1 | -1 | -1 | -1 | x | -1 | 3 | x | x
CCc1nn(CC(=O)N2CCN(c3ccc(OC)cc3)CC2)c(=O)c2cc3occc3n12 | 1 | 0 | 0 | 0 | -1 | 8.4* | 0 | 3
O=[N+]([O-])c1ccc(N=Nc2ncc[nH]2)cc1 | -2 | -1 | 3 | -5 | -1 | 8.0* | -14 | 6.9*
COCCCNC(=O)C[C@@H]1C(=O)N2CCCC3=C2[C@@]1(C(=O)OC)CCCC3 | 1 | 1 | 1 | x | 0 | 0 | x | x
CCCCNc1cccc2c1S(=O)(=O)N[C@@H](CC(C)C)CO2 | 0 | -1 | -1 | x | -2 | 1 | x | x
O=C(CCl)NCCCCCCCCCNC(=O)CCl | -4 | -2 | -2 | -1 | -1 | 8.8* | 7 | -1
COc1ccc2[nH]c(C)c(CCN3C(=O)C4CC=CCC4C3=O)c2c1 (configuration not stated) | -2 | -1 | 0 | 2 | -2 | 9.1* | -4 | -2
CCc1cn(C2CC(O)C(CO)O2)c(=O)[nH]c1=O (configuration not stated) | 0 | 0 | 0 | 1 | -1 | 1 | x | x
Brc1ccc(Cn2c(-c3cncs3)nc3ccccc32)cc1 | 2 | -1 | 1 | 0 | -1 | 8.8* | 7 | 2
O=C(OC12CCCN(C1)/C(=C/c1ccc(Cl)cc1)C2)c1ccno1 (configuration not stated) | -1 | 0 | -2 | x | 0 | -3 | x | x
CCCCCOc1ccc(/C=N/NC(=O)CSc2nnc(-c3ccc(OC)cc3)n2-c2ccc(C)cc2)cc1 | 3 | -1 | 1 | x | -1 | -2 | x | x
